Results: PubChem BioAssay AID1259418 (Broad Institute, 2018)
Among all 3,400 compounds or so, about 840 (25%) were called active. About 11% were inconclusive and are not listed. A selection follows. Results with a measured potency or affinity are listed apart. A number with no mark means an inactive call.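 How the source made its calls: active means fitted half-maximal concentration of signal decrease at or below twice the sample's top tested concentration; inconclusive means flat curve between -70 and -30 percent, or poor fit; inactive means flat within 30 percent, signal rise, or potency above limit.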

Assay: T. gondii growth inhibition with IFN-gamma, dose response, cell-based, ME49Luc, HeLa, luciferase, 72 h (AID 1259418)
Details: T. gondii ME49Luc in IFN-y HeLa, hits give low values, -100% = high-dose IFN-γ control wells; at 19.5 µM unless noted

| Structure (SMILES) | max activity |
| --- | --- |
| CC(C)c1ccc(S(=O)(=O)N2CCC3(CC2)NCCN=C3NCc2ccc(F)cc2)cc1 | -13.4% [at 10 µM] |
| COCCNC1=NCCNC12CCN(S(=O)(=O)c1ccc(C(C)C)cc1)CC2 | -6.8% [at 1.35 µM] |
| COc1ccccc1CCC(=O)Nc1ccc2c(c1)CCC(=O)N2C | -10.7% [at 0.16 µM] |
| O=C1CCc2cc(NC(=O)c3cncc(Br)c3)ccc2N1 | 4.53% [at 0.68 µM] |
| Cc1cccc(NC(=O)Nc2ccc(-c3nc(-c4cc(C)ccc4C)co3)cc2)c1 | 6.67% |
| CC(C)CC#Cc1ccc([C@@H]2[C@H]3CN(C(=O)Nc4cc(F)ccc4F)CC(=O)N3[C@H]2CO)cc1 | 2.95% [at 0.16 µM] |
| Cc1oc(-c2ccccc2)nc1Cn1nnc(-c2nc(-c3cccc(C(F)(F)F)c3)no2)c1C | -10.4% [at 0.35 µM] |
| CCC(C(=O)N1CCC2(CC1)Nc1cc(OC)ccc1-n1cccc12)c1ccccc1 (stereo not given) | 9.09% [at 0.35 µM] |
| CCOC(=O)CSC1=Nc2ccccc2C2=NC(CCC(=O)NCCc3ccccc3)C(=O)N12 (stereo not given) | 12.5% |
| COc1ccccc1CNC(=O)CCC1N=C2c3ccccc3N=C(SCc3ccc(C)cc3)N2C1=O (stereo not given) | 16.9% [at 0.16 µM] |
| O=C(CC1N=C2c3ccccc3N=C(SCc3ccc(F)cc3)N2C1=O)NCc1ccccc1 (stereo not given) | 12.9% [at 10 µM] |
| O=C(CCC1N=C2c3ccccc3N=C(SCc3cccc(F)c3)N2C1=O)NCCc1ccccc1 (stereo not given) | 28.7% |
| N#CCSC1=Nc2ccccc2C2=NC(CCC(=O)NCCc3ccccc3)C(=O)N12 (stereo not given) | 23.8% [at 0.16 µM] |
| O=C(CC1N=C2c3ccccc3N=C(SCc3cccc(F)c3)N2C1=O)NCc1ccc(F)cc1 (stereo not given) | 31.4% [at 2.6 µM] |
| CN(C)Cc1noc2c1CN(Cc1nccn1C)CC2 | 50.1% |
| COc1cc(NC(=O)CN2CCC3(CC2)N=C(c2cccc(C)c2)C(=O)N3)cc(OC)c1 | -9.06% [at 2.6 µM] |
| Cc1ccc(-c2nc(Cn3nnc(-c4nc(-c5ccc6c(c5)OCO6)no4)c3C)c(C)o2)cc1 | 17.5% [at 0.68 µM] |
| COc1cc(OC)cc(C(=O)N2CCC3(CC2)Nc2ccc(Cl)cc2-n2cccc23)c1 | -6.3% [at 5 µM] |
| COc1ccccc1N1CCN(c2nc(-c3ccc(Cl)cc3)nc3ccccc23)CC1 | 8.55% [at 5 µM] |
| Cc1noc(C)c1C1CCCN1C(=O)Cn1nc(C(F)(F)F)cc1C (stereo not given) | -9.96% [at 0.35 µM] |
| COc1ccc(-c2nc(N3CCCCC3)c3ccccc3n2)cc1 | 24.4% |
| COc1ccc(-c2nc(N3CCN(c4ccccc4)CC3)c3ccccc3n2)cc1 | 18.5% |
| COc1ccc(-c2nc(N3CCCC3)c3ccccc3n2)cc1 | -15.5% [at 2.6 µM] |
| COc1ccc(-c2nc(N3CCC(N4CCCCC4)CC3)c3ccccc3n2)cc1 | -13.2% [at 10 µM] |
| COc1ccc(-c2nc(N3CCCCCC3)c3ccccc3n2)cc1 | 11.2% [at 0.16 µM] |

| Structure (SMILES) | max activity |
| --- | --- |
| Clc1ccc(-c2nc(N3CCC4(CC3)OCCO4)c3ccccc3n2)cc1 | -8.6% [at 10 µM] |
| COc1ccc(-c2nc(N3CCN(c4ccc(OC)cc4)CC3)c3ccccc3n2)cc1 | 51.6% |
| COc1ccc(-c2nc(N3CCN(Cc4ccccc4)CC3)c3ccccc3n2)cc1 | 20.1% |
| CCc1ccc(C(=O)N2CCC3(CC2)Nc2cc(OC)ccc2-n2cccc23)cc1 | 8.15% [at 0.68 µM] |
| CC(=O)N1CCC(N(C)Cc2cc(C(C)(C)C)n[nH]2)CC1 | 35.9% |
| COc1ccc(-c2noc(-c3nnn(Cc4nc(-c5ccccc5OC)oc4C)c3C)n2)cc1 | 15.5% [at 5 µM] |
| COc1cc(OC)cc(C(=O)N2CSC[C@@H]2C(=O)NCCc2csc(-c3ccccc3)n2)c1 | 23.7% |
| COc1ccc(-c2nc3c(s2)CN(S(=O)(=O)c2cccc(Cl)c2C)CC3)cc1 | 10.3% [at 10 µM] |
| COc1cccc(-c2nc3c(s2)CN(S(=O)(=O)c2cccc(C)c2)CC3)c1 | -6.22% [at 2.6 µM] |
| COc1cccc(-c2nc3c(s2)CN(S(=O)(=O)c2cc(C)cc(C)c2)CC3)c1 | -33.8% [at 0.16 µM] |
| CCc1ccccc1S(=O)(=O)N1CCc2nc(-c3ccccc3)sc2C1 | 115% [at 10 µM] |
| COc1cccc(-c2nc3c(s2)CN(S(=O)(=O)c2ccccc2Cl)CC3)c1 | 5.54% [at 10 µM] |
| CCc1ccccc1S(=O)(=O)N1CCc2nc(-c3cccc(OC)c3)sc2C1 | -7.33% [at 0.35 µM] |
| COc1ccc(S(=O)(=O)N2CCc3nc(-c4cccc(OC)c4)sc3C2)cc1 | -10.4% [at 0.16 µM] |
| COc1ccc(-c2nc3c(s2)CN(S(=O)(=O)c2cc(OC)ccc2OC)CC3)cc1 | 28% |
| Cc1ccc(-c2nc(CSc3nc4c(c(=O)[nH]3)CN(Cc3ccc(Cl)cc3)CC4)c(C)o2)cc1 | 23.9% |
| O=C(Cn1cccc1-c1nc(-c2ccc(Cl)cc2)cs1)N1CCC2(CC1)OCCO2 | -6.36% [at 10 µM] |
| O=C1CCc2cc(S(=O)(=O)N3CCN(c4ccc(F)cc4)CC3)cc3c2N1CCC3 | 10.7% [at 2.6 µM] |
| CCOC(=O)c1cccc(NC(=O)Nc2ccc(-c3nc(-c4ccc(C)cc4)co3)cc2)c1 | 67.3% |
| COc1ccc(-c2nc3c(s2)CN(C(=O)Nc2ccc(Br)cc2)CC3)cc1 | 26.4% [at 10 µM] |
| Cc1nc(-c2ccccc2)sc1C(=O)Nc1ccc(-n2c(C)nc3ccccc3c2=O)cc1 | -25.8% |
| CC1CCN(C(=O)c2ccc(-c3csc(C4CC4)n3)cc2)CC1 | 6.7% |
| CCN1C(=O)CCc2cc(NC(=O)Cc3c(F)cccc3Cl)ccc21 | 7.81% |
| O=C(Nc1ccc(-c2nc(-c3ccccc3)co2)cc1)c1ccc(Br)o1 | 25.6% |
| Cc1ccc2c(c1C)-n1cccc1C1(CCN(C(=O)c3cccs3)CC1)N2 | -15.1% [at 5 µM] |

| Structure (SMILES) | max activity |
| --- | --- |
| COc1ccc(-c2nc(N3CCC(C)CC3)c3ccccc3n2)cc1 | 21.8% |
| COc1ccc(OCC(=O)N2CCC[C@@H]2C(=O)NCCc2csc(-c3ccccc3)n2)cc1 | 10.2% [at 0.16 µM] |
| COc1ccc(-c2nc(NCCN3CCN(c4ccc(OC)cc4)CC3)c3ccccc3n2)cc1 | 15.4% [at 0.16 µM] |
| CCCN1CCN(CCCNc2nc(-c3ccc(Cl)cc3)nc3ccccc23)CC1 | -50.1% [at 1.35 µM] |
| COc1ccc(-c2nc(NCCCN3CCCC3)c3ccccc3n2)cc1 | 15.7% |
| COc1ccc(-c2nc(NCCCN3CCN(c4ccc(F)cc4)CC3)c3ccccc3n2)cc1 | -17.2% [at 0.35 µM] |
| COc1ccc(N2CCN(CCNc3nc(-c4ccc(Cl)cc4)nc4ccccc34)CC2)cc1 | 22% [at 0.68 µM] |
| COc1ccc(-c2nc(NCCCN3CCN(c4cc(C)ccc4C)CC3)c3ccccc3n2)cc1 | 21.7% |
| O=C(NCCc1csc(-c2ccccc2)n1)[C@H]1CCCN1C(=O)c1cccc(Cl)c1 | -10.8% [at 0.35 µM] |
| Cc1cccc(-c2nc(Cn3nnc(-c4nc(-c5cccc(F)c5)no4)c3C)c(C)o2)c1 | -7.79% [at 1.35 µM] |
| COc1ccccc1-c1nc(Cn2nnc(-c3nc(-c4ccccc4C)no3)c2C)c(C)o1 | 11.1% [at 0.16 µM] |
| COc1ccc(-c2nc(NCc3ccccc3Cl)c3ccccc3n2)cc1 | 7.56% [at 0.16 µM] |
| COc1ccccc1CNC(=O)CC1N=C2c3ccccc3N=C(SCC#N)N2C1=O (stereo not given) | 42.4% [at 10 µM] |
| COc1cc(OC)cc(-c2noc(-c3nnn(Cc4nc(-c5ccc(C)cc5)oc4C)c3C)n2)c1 | 10.5% [at 0.16 µM] |
| CC1CCCCN1C(=O)c1ccnn1-c1ccc2ccc(-c3ccccc3)cn12 (stereo not given) | 31.6% |
| Cc1ccc(NC(=O)N2CCN(Cc3nc(-c4ccccc4C)oc3C)CC2)cc1C | 8.71% [at 0.68 µM] |
| COc1ccc(-c2nc(NCCCN3CCC(Cc4ccccc4)CC3)c3ccccc3n2)cc1 | -19.1% [at 0.35 µM] |
| CCC(CN1CCOCC1)Nc1nc(-c2ccc(OC)cc2)nc2ccccc12 (stereo not given) | 27.4% |
| O=C(NCCc1c[nH]c2ccccc12)c1cc(-c2ccccn2)nc2ccccc12 | 15.3% [at 0.68 µM] |
| CCCc1ccc(S(=O)(=O)N2CCc3nc(-c4ccc(OCC)cc4)sc3C2)cc1 | 88.1% |
| Cc1ccc(CN2CC[C@H]3CO[C@@H](CNC(=O)C4CC4)[C@@H]3C2)cc1 | 18.5% |
| O=C1N(CC2CC2)CCC12CCCN(Cc1cncc(Cl)c1)CC2 (stereo not given) | 33.7% |
| COc1cccc(N(Cc2nc(-c3ccc(C)cc3)oc2C)S(=O)(=O)c2ccccc2)c1 | -10.4% [at 10 µM] |
| COc1cccc(N(Cc2nc(-c3ccc(OC(C)C)cc3)oc2C)S(=O)(=O)c2ccccc2)c1 | 4.32% [at 10 µM] |
| COc1ccc(CNC(=O)CC2N=C3c4ccccc4N=C(SCc4cc(=O)n5ccccc5n4)N3C2=O)cc1 (stereo not given) | 19.7% [at 2.6 µM] |
